Reference: the supplement of paper PMC11732987, “Enantioselective OTUD7B fragment discovery through chemoproteomics screening and high-throughput optimisation” (Communications Chemistry, 2025)

Columns and labels:
Experiment in all cases: log2 ratio of Biotin-Ahx-Ub-VS probe labelling (fragment/DMSO); higher = less target engagement (more negative = stronger competition), active = hit call of the paper (q ≤ 0.05, log2 ratio ≤ -1)
Conditions in all cases: compound concentration: 200 uM; treatment time: 3 h
USP34 = USP34 (UniProt Q70CQ2)
USP34, sequence (Q70CQ2 whole entry, the tested form may be a part): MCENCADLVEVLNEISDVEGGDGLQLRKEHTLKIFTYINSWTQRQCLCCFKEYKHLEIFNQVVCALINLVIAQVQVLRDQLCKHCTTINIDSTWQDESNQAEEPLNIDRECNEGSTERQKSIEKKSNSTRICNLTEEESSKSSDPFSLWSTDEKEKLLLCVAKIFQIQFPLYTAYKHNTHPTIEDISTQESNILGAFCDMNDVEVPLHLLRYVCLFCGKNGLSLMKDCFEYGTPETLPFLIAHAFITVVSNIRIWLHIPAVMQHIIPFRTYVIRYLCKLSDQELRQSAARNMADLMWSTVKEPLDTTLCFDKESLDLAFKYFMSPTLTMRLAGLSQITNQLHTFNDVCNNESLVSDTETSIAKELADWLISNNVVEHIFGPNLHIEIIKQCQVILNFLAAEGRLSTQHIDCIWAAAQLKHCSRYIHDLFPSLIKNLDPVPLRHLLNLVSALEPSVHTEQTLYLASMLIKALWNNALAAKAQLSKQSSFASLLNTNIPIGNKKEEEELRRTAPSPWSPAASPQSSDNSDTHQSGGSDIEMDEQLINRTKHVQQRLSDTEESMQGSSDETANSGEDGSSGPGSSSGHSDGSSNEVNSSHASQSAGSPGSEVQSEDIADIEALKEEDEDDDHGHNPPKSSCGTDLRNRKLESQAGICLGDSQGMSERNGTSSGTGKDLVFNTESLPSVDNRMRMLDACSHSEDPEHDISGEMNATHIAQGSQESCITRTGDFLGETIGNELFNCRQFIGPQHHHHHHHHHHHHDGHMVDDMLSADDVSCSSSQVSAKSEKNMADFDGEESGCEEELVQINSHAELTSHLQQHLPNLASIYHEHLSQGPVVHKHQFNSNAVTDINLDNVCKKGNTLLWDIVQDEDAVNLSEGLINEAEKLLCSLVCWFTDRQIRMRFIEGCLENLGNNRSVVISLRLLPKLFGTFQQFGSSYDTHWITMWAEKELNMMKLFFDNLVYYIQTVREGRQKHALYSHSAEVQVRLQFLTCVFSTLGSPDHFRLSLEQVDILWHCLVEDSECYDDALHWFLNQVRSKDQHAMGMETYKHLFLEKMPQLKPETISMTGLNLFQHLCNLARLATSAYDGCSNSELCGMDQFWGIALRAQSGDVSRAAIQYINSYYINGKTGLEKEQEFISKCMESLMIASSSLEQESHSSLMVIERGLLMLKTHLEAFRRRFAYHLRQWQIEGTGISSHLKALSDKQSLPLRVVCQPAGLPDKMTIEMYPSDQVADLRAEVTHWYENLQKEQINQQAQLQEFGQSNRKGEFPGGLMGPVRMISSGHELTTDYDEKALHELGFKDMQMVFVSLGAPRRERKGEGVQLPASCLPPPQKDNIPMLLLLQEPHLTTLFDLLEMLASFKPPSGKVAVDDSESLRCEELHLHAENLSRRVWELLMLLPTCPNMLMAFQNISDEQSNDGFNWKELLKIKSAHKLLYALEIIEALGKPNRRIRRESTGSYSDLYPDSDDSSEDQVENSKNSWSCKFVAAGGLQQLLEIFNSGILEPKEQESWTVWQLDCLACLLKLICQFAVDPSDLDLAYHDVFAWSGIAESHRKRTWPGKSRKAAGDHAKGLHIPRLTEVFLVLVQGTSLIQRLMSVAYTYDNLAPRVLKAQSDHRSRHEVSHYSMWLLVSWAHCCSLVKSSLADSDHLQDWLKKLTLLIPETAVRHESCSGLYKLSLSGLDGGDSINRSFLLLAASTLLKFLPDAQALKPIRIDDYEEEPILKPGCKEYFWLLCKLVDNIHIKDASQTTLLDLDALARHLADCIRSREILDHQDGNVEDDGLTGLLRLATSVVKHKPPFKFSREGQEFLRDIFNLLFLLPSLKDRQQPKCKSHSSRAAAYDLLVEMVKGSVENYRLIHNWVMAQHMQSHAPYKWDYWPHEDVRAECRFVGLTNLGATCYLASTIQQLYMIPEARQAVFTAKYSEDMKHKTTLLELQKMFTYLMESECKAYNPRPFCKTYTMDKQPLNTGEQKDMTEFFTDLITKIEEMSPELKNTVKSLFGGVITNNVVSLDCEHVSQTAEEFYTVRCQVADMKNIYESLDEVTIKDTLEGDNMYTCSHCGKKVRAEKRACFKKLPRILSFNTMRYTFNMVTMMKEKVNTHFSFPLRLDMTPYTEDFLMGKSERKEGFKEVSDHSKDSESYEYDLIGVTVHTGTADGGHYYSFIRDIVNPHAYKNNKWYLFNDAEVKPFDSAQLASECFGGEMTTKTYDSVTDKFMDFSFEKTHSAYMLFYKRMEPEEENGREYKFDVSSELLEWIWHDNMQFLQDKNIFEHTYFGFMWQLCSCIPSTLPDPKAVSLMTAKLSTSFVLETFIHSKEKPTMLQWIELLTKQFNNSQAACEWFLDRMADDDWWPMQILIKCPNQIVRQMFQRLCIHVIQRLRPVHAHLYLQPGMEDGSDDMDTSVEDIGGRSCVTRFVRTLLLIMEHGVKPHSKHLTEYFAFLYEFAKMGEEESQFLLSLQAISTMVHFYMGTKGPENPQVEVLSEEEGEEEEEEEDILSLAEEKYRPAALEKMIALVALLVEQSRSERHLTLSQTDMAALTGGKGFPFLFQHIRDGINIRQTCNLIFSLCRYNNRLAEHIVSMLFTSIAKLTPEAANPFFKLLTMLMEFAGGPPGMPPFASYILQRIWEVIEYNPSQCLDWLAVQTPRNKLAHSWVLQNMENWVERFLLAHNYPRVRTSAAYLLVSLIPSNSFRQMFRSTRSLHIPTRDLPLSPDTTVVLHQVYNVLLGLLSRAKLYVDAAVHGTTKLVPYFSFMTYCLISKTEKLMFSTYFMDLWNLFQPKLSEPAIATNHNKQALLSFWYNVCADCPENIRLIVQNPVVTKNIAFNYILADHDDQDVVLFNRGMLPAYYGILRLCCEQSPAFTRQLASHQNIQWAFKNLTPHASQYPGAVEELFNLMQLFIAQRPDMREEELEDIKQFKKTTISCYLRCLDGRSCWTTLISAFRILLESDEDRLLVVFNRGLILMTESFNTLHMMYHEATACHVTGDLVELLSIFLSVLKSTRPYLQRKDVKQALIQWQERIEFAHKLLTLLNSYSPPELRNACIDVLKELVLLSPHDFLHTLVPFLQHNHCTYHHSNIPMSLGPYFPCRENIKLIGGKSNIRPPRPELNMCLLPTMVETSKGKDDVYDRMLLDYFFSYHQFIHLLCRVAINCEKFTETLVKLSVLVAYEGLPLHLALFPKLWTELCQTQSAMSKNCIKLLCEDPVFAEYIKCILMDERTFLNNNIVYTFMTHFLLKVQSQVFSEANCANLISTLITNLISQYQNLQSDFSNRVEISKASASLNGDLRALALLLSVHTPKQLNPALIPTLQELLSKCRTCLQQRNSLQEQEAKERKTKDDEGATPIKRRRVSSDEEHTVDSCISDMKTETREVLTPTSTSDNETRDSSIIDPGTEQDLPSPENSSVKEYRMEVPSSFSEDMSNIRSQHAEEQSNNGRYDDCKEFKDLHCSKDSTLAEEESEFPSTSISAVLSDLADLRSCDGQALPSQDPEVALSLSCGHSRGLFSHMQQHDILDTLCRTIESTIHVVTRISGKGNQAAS
In short: (§1)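 HEK293T lysate, 495 µg per sample in Tris/CHAPS/IGEPAL buffer with protease inhibitors, was treated in triplicate with fragment at 200 µM or vehicle for 3 h and then with Biotin-Ahx-Ub-VS at 0.5 µM final for 1 h. Labelled DUBs were NeutrAvidin-enriched, digested with LysC and trypsin, and run by diaPASEF LC-MS/MS. Spectronaut label-free quantities were global-median-normalised, and values are average log2 fragment/vehicle ratios by unpaired t-test on proteins with ≥2 unique peptides.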

USP36 = target: T1, USP36 (UniProt Q9P275)
T1 sequence (whole entry): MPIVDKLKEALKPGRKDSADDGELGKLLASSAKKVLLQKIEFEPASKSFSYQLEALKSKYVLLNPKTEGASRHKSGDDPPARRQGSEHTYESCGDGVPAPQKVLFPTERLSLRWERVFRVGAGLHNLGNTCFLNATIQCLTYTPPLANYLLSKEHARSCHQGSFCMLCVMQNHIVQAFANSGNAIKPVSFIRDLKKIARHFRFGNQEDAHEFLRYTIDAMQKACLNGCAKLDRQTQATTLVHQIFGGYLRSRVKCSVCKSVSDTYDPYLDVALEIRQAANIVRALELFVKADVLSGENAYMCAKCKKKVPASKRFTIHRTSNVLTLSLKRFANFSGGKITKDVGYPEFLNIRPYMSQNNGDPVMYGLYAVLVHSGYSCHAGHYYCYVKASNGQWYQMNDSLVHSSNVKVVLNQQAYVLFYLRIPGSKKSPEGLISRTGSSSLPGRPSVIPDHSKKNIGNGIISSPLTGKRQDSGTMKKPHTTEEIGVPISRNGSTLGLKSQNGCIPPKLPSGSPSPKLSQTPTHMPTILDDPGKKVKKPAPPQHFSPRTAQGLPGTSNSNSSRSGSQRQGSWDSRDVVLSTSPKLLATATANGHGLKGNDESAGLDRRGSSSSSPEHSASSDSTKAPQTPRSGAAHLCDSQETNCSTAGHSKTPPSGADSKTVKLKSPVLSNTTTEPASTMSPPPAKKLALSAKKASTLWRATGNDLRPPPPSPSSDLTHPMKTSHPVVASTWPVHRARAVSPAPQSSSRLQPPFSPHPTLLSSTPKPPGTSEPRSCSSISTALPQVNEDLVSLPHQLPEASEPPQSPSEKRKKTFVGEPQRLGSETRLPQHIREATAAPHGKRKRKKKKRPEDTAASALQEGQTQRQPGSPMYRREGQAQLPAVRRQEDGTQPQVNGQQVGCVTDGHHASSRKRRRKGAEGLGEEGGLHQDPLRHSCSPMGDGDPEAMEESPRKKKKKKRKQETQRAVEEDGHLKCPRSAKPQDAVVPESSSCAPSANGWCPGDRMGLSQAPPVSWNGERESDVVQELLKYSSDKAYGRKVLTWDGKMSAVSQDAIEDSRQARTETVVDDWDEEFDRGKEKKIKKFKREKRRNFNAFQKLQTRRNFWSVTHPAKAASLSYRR
In short: as §1

USP38 = target: T2, USP38 (UniProt Q8NB14)
T2 sequence (whole entry): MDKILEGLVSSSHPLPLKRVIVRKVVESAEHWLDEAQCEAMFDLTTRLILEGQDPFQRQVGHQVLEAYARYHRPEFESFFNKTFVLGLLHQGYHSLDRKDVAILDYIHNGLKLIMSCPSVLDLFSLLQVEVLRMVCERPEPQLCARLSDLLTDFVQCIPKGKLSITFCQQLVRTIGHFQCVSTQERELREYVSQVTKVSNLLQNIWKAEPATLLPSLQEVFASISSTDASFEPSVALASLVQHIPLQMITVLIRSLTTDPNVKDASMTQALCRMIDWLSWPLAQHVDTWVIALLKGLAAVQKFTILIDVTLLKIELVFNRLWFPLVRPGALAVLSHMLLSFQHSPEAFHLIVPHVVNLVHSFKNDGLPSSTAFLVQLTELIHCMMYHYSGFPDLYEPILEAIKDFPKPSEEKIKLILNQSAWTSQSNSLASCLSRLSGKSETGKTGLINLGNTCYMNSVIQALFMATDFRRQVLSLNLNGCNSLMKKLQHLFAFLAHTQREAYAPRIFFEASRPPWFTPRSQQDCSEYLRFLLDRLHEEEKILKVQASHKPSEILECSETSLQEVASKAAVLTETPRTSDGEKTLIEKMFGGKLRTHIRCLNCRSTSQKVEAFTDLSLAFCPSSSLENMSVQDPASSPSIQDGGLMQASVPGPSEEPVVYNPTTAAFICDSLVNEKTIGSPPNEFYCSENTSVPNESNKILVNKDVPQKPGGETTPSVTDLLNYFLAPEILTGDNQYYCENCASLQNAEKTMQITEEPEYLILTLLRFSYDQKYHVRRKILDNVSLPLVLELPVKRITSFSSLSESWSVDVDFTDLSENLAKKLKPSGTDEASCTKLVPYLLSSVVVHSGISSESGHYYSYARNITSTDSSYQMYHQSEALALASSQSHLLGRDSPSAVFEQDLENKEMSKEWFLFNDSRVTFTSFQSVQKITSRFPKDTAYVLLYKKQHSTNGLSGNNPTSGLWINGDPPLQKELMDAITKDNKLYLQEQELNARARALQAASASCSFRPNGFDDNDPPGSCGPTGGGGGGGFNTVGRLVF
In short: as §1

USP39 = target: T3, USP39 (UniProt Q53GS9)
T3 sequence (whole entry): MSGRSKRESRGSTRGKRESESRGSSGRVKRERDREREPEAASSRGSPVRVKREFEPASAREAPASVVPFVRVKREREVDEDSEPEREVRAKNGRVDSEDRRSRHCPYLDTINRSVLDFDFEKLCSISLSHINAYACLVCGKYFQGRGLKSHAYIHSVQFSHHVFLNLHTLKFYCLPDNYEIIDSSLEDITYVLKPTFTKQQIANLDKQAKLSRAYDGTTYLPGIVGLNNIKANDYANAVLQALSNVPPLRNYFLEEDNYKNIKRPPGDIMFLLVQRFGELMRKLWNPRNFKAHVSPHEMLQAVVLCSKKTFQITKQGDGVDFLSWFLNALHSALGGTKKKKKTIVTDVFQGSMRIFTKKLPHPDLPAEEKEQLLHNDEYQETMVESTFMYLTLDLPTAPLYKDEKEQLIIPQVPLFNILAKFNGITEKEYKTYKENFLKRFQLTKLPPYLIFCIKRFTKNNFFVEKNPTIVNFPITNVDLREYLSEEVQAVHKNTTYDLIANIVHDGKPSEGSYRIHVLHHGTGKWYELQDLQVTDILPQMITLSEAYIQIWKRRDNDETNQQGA
In short: as §1

USP4 = target: T4, USP4 (UniProt Q13107)
T4 sequence (whole entry): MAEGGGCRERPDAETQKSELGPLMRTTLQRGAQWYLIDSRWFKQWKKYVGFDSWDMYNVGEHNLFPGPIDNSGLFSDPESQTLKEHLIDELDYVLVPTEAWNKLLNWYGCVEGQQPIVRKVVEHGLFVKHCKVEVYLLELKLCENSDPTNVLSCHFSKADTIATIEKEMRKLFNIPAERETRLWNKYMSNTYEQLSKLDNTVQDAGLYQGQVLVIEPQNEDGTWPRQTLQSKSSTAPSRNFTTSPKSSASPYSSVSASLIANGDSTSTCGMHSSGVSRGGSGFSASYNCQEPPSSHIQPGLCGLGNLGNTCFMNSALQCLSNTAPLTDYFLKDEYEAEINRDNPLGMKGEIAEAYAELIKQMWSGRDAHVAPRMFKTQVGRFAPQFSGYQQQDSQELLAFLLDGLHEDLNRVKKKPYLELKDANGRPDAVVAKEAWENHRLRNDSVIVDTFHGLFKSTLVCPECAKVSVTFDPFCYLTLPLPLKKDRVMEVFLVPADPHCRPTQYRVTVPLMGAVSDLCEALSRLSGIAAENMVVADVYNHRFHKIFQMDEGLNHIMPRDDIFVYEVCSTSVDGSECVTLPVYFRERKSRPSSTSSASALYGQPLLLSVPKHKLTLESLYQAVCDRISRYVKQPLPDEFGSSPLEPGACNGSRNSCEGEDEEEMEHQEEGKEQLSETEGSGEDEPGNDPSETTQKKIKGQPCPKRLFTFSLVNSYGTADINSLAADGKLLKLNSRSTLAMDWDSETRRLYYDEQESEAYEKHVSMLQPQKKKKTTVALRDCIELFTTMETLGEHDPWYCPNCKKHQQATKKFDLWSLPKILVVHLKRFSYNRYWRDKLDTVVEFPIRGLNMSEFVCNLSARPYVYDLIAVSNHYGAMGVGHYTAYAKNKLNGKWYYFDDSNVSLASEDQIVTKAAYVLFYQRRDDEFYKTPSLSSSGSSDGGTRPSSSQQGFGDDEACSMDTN
In short: as §1

Measured: log2 ratio of Biotin-Ahx-Ub-VS probe labelling

CN1c2ccccc2C(NC(=O)CCl)CS1(=O)=O (stereo not given)
inactive: USP34 -0.111 | USP36 -0.287 | USP38 -0.071 | USP39 0.00949 | USP4 0.0683
